# Shown are actives, neighbours in structure and some others; about 1.6% of the full set was active somewhere.
# NALP1 yeast inh – NALP1 inflammasome inhibitors in reconstituted yeast, colorimetric, S. cerevisiae, triplicate retest | S. cerevisiae NALP1/ASC/caspase-1 growth, X-gal OD620, 72 h | inhibition, % at 10 µM | actives 0.61% (n = 280,000) | AID 2071, 2009; in the data active means inhibition mostly above about 24%, no sharp cut-off; inactive means mostly below about 32%
# MOR-DOR inv ag – inverse agonists of MOR-DOR heterodimerization, primary screen, cell-based, luminescence | cell-based MOR-DOR heterodimer luminescence, inverse agonism | actives 0.21% (n = 340,000) | inhibition, % at 9.3 µM; in the data active means inhibition above about 22%, passing the limit was not always enough;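 further: 0% = cells with DMSO and 100% = wells without cells with DMSO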
# Target sequence (P35372 whole entry, looked up): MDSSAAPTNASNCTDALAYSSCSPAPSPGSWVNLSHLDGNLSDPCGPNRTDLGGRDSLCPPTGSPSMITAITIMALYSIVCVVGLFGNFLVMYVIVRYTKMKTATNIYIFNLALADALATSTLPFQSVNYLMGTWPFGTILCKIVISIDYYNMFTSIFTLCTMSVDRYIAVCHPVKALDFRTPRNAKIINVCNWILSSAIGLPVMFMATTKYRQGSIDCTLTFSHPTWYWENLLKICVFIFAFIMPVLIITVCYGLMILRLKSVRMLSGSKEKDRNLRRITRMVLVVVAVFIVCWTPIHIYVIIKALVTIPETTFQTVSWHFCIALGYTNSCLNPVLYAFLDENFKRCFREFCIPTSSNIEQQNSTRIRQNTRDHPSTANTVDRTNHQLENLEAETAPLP
# Target sequence (P41143 whole entry, looked up): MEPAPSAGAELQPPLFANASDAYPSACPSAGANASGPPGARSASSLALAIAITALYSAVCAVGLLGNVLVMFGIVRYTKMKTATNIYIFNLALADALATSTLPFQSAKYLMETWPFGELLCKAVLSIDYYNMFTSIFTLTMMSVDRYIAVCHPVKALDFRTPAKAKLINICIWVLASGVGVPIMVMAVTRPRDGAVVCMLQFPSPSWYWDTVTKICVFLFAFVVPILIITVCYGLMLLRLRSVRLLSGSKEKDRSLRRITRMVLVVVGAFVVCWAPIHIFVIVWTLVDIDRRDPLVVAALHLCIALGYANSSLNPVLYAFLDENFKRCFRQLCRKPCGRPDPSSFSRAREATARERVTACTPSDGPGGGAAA
# PolyA inh – polyadenylation inhibitors in yeast reporter cells, primary screen, luminescence, S. cerevisiae; AID 1875, 2009; S. cerevisiae SKY197-pL101 polyadenylation reporter, beta-gal luminescence; efflux-impaired pdr1/pdr3 knockout yeast; score 100 = 6 SD above DMSO; actives 0.02% (n = 300,000); activity score, % at 12 µM;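 active means lowest replicate activity score at least 50, where 100 means six control SD above control mean; inconclusive means lowest score under 50 but half or more replicates reach 50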;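 further: yeast exposed to compound for 9 h at 30 °C; higher score means more reporter readthrough which indicates perturbed polyadenylation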
# OPRM1-OPRD1 ag – agonists of OPRM1-OPRD1 heterodimerization, primary screen, cell-based, luminescence; cells; Mu-type opioid receptor (Homo sapiens) + Delta-type opioid receptor (Homo sapiens), …; actives 0.3% (n = 340,000); activation, % at 9.3 µM; AID 504326, 2011; in the data active means activation above about 18%;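 further: 0% = vehicle-treated cells and 100% = reference agonist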
# HTR5A ag ctr – HTR5A agonists in luminescence cell assay, primary screen, counter-screen for OPRM1-OPRD1 heterodimer agonist project, full-deck HTS. 5-hydroxytryptamine receptor 5A (Homo sapiens), P47898. cell-based. activation, % at 9.3 µM. actives 0.61% (n = 340,000). AID 504692, 2011; in the data active means activation mostly above about 9.5%, no sharp cut-off; inactive means mostly below about 7.6%;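 further: 0% = cells with vehicle only and 100% = reference agonist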
# HTR5A inv ag – HTR5A inverse agonists in luminescence cell assay, primary screen, counter-screen for OPRM1-OPRD1 heterodimer inverse agonist project, full-deck HTS; 5-hydroxytryptamine receptor 5A (Homo sapiens), P47898; HTR5A cell line, inverse agonism; inhibition, % at 9.3 µM; actives 0.083% (n = 340,000); in the data active means inhibition mostly above about 23%, no sharp cut-off; inactive means mostly below about 18%;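 further: 0% = cells with DMSO and 100% = no-cell wells with DMSO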
# Numbers without * were called inactive; ? = inconclusive; . = not tested or not shown.
SMILES,NALP1 yeast inh,MOR-DOR inv ag,PolyA inh,OPRM1-OPRD1 ag,HTR5A ag ctr,HTR5A inv ag
Cc1cccc2c1N(C)C(=O)C2=O,-18.6,25.4,-1.2,-4.4,-2.7,7.0
COc1cc(C2CC(=O)Oc3c(C(CCN4CCOCC4)c4ccc(N(C)C)cc4)c(OC)cc(OC)c32)cc(OC)c1OC (stereo unspecified),11.1,6.2,57.7*,-1.1,-3.0,-19.5
CCN(c1ccccc1)S(=O)(=O)c1ccc2c(c1)N(C(C)=O)CCS2,9.1,19.1,-6.9,-3.7,1.1,-4.3
Cc1ccc2c(C)nc(NC3=NCN(CCc4ccccc4)CN3)nc2c1,18.4,.,.,.,.,.
COc1ccc(-n2c(C)c([N+](=O)[O-])c3ccc(O)c(CN(C)C)c32)cc1,24.2*,8.3,0.5,-1.5,2.6,-7.1
Cc1cc(Br)ccc1OCCCCN1CCC(C)CC1,56.3*,-1.8,-59.0,0.3,5.8,-28.4
O=C(Nc1ccccc1F)C1CCN(S(=O)(=O)c2cccc3nonc23)CC1,24.4,5.0,-9.9,-0.7,-0.3,-7.8
CC(=O)NC1(c2ccccc2)CCN(c2cc(C)nc(-c3ccccc3)n2)CC1,39.9*,2.7,26.4,-0.4,1.2,-25.8
CCOC(=O)N1CCN(C(=O)c2ccc(Cl)c(NC(=O)c3cccs3)c2)CC1,.,7.3,.,-1.8,-3.4,8.4
COc1ccc2cc3cc(C(=O)NCC4COc5ccccc5O4)oc3nc2c1 (stereo unspecified),11.2,-36.6,-4.8,6.7,13.5*,-47.6
O=C(NCCC1=CCCCC1)c1c(O)nc2ccccn2c1=O,17.6,-42.5,69.1*,8.5,0.1,-0.2
CC(C)CSc1nc2c(c(=O)[nH]c(=O)n2C)n1CC(O)COc1cccc2ccccc12 (stereo unspecified),24.1,-31.8,-5.3,6.4,13.1*,-28.7
Cc1cc(C)c(S(=O)(=O)c2cccc(C)c2C)c(=O)[nH]1,32.9*,15.5,-7.7,-3.4,-0.7,2.4
Cc1cc(C)cc(N(C(=O)c2csnn2)C(C(=O)NC(C)(C)C)c2cccnc2)c1 (stereo unspecified),23.1*,12.9,-5.5,-2.6,8.7,-11.8
COc1cc(OC)c2c(-c3ccccc3)cc(=O)oc2c1C(CCN1CCCC(C)C1)c1ccc(N(C)C)cc1 (stereo unspecified),3.2,8.5,-5.5,-1.5,-6.0,-8.7
Cc1cc(C)c(S(=O)(=O)c2ccccc2)c(=O)[nH]1,3.5,13.9,23.4,-2.7,-0.8,3.1
CCc1ccc(S(=O)(=O)/N=C2\C=C(Nc3ccc(C(=O)O)cc3)C(=O)c3ccccc32)cc1,-10.3,-39.0,-1.7,7.3,0.5,-1.4
CCOc1ccc(NC(=O)c2ccc(NC(=S)NC3CCCCC3)cc2)cc1,-4.2,-55.5,-0.1,11.4,9.9*,-27.4
O=C(Oc1ccccc1)c1cccc(N2C(=O)CCC2=O)c1,15.6,-6.4,-13.2,1.1,1.6,4.3
COc1ccccc1CCc1nnc(CCC(=O)NC(C)Cc2ccsc2)o1 (stereo unspecified),0.9,-11.2,13.7,2.2,9.9*,-27.9
CCC(OC(=O)CN1C(=O)c2ccccc2C1=O)C(=O)NC1CCCC1 (stereo unspecified),12.5,6.7,-9.0,-1.3,2.3,-6.2
CC(NC(=O)COC(=O)c1ccc([N+](=O)[O-])o1)c1ccccc1 (stereo unspecified),.,-12.8,.,2.5,2.7,-11.1
O=C(Nc1ccccc1Cl)C1CCN(S(=O)(=O)c2cccc3nonc23)CC1,37.2*,-11.7,-9.2,1.9,10.0,-18.8
CC(=O)N(C)c1ccc(NC(=S)Nc2ccccc2)cc1,.,6.5,1.1,-1.3,-0.7,1.7
O=c1[nH]c(Nc2ccc3c(c2)OCCO3)nnc1Cc1ccccc1,3.5,2.0,13.5,-0.4,-2.2,5.8
SMILES,NALP1 yeast inh,MOR-DOR inv ag,PolyA inh,OPRM1-OPRD1 ag,HTR5A ag ctr,HTR5A inv ag
CCOC(=O)C1CCN(C(=O)C2CCN(C(=O)c3ccc([N+](=O)[O-])cc3)CC2)CC1,7.0,26.2,-0.6,-5.1,5.6,-13.5
COc1ccccc1N1CCN(C(=O)c2cc3c(s2)CCCCC3)CC1,7.3,-8.1,-24.1,1.5,10.2*,-19.0
CCN1CCN(C(CNS(=O)(=O)c2ccc(Cl)cc2)c2cccnc2)CC1 (stereo unspecified),11.0,19.8,15.7,-3.6,-2.8,-22.4
CC(=O)c1cccc(NC(=O)C(=O)Nc2cccc3ccccc23)c1,-3.2,-11.3,-6.5,2.3,-2.0,22.0
O=C(O)CCC(=O)N1CCN(c2ncccn2)CC1,14.0,8.9,-10.8,-1.7,-2.6,2.5
CCOC(=O)N1CCN(C(=O)CN(C2CCCCC2)S(=O)(=O)c2ccc(F)cc2)CC1,38.1*,13.3,-8.0,-2.3,-3.2,-4.2
N#Cc1cc2c(cc1NC(=O)CCn1cnnn1)OCO2,35.9*,17.2,12.4,-3.3,3.4,8.4
O=[N+]([O-])c1ccc(Nc2ccccn2)c([N+](=O)[O-])c1,25.8*,-52.9,-6.1,9.8,-1.6,-30.6
CCCCN(CC)CCNC(=O)CCC(=O)Nc1ccc2nc(N3CCN(C)CC3)cc(C)c2c1,36.4*,16.4,-1.4,-3.1,2.0,-5.6
CC1(C)CC(=O)c2cn3c(nc2C1)nc1ccccc13,3.8,13.6,11.2,-2.2,3.5,-14.8
Cc1cc(C)c2[nH]c(=O)c(C(c3nnnn3C(C)(C)C)N(Cc3ccco3)CC3CCCO3)cc2c1 (stereo unspecified),38.0*,14.1,-4.0,-2.6,-2.8,28.4
O=C1C2C3C=CC(C3)C2C(=O)N1Nc1ccc([N+](=O)[O-])cc1[N+](=O)[O-] (stereo unspecified),4.2,10.1,15.8,-1.8,-6.5,9.5
COc1ccccc1OC(=O)c1cc(Cl)nc2ccccc12,32.1,-15.2,-26.7,2.7,2.7,15.8
Nc1ccc(Nc2ccc([N+](=O)[O-])cc2[N+](=O)[O-])cc1,-2.1,-21.0,-2.3,2.9,2.9,-8.3
COc1cccc(C=NNC(=O)c2ccncc2)c1O,.,2.6,.,-0.5,8.5*,-30.2
CCOC(=O)C1(CCOC)CCN(Cc2ccc(COC)o2)CC1,4.7,-1.0,-0.9,0.2,12.1*,-5.2
CC(C)c1ccc(NC(=O)C2CCN(C(=O)[C@@H]3Cc4ccccc4CN3)CC2)cc1,31.5*,0.3,-0.1,-0.1,3.4,-15.8
CC(=O)N(C)c1ccc(NC(=S)Nc2cccc3ccccc23)cc1,0.8,-36.0,-4.6,7.0,14.2*,-24.0
N#Cc1ccccc1NC(=O)CN(Cc1ccccc1)Cc1ccccc1,-16.9,-30.0,1.8,3.6,-0.1,-3.6
